Inconclusive results are not listed. Calls of active or inactive are those of the source. Calls come from the whole dose curve; as a rule, active = well fitted curve in the direction sought with a large enough effect in the repeat runs; inconclusive = weak or mixed curves; inactive = no such curve, though single readings can be large; an effect the other way counts as inactive or inconclusive.
test: qHTS assay to identify small molecule antagonists of the retinoic acid receptor (RAR) signaling pathway (AID 1159552; note: nearly all actives have a fitted effect of over 50% in size); details: C3RL4 RARE luciferase reporter, retinol-stimulated, 6 h; series mostly up to 92.4 µM; activity, negative = inhibition: at the top concentration
Method in brief: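 Test chemicals and DMSO controls were pin-transferred onto C3RL4 cells a day after seeding; retinol (1 uM final) followed at once. Luminescent reporter output was quantified after 6 hr of co-incubation and 30 min with detection reagent.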
% is set by controls: 0 for no effect and ±100 for the full control effect.

Structure (SMILES) | activity, negative = inhibition
Cc1ccc(C)o1 | -9.96% (inactive)
CCCCCCCCCC(=O)OCC | 10.2% (inactive)
O=C(NS(=O)(=O)/C=C/c1cccs1)c1ccc(F)cc1Br | 4.35% (inactive)
CC(C)(C)c1cc(CCC(=O)OCC(COC(=O)CCc2cc(C(C)(C)C)c(O)c(C(C)(C)C)c2)(COC(=O)CCc2cc(C(C)(C)C)c(O)c(C(C)(C)C)c2)COC(=O)CCc2cc(C(C)(C)C)c(O)c(C(C)(C)C)c2)cc(C(C)(C)C)c1O | -16.3% [at 42.5 µM] (inactive)
Cc1ccc(C(=O)C(C)CN2CCCCC2)cc1 (stereo not drawn) | 6.12% [at 42.5 µM] (inactive)
O=C(NN1CCCC1)NS(=O)(=O)c1ccc(Cl)cc1 | 8.53% [at 42.5 µM] (inactive)
O=C1Nc2cc(Cl)ccc2Oc2ccccc21 | 0.0252% [at 42.5 µM] (inactive)
CC(=O)/C=C/C1C(C)=CCCC1(C)C (stereo not drawn) | 11.4% (inactive)
Oc1ccc(O)c2c(O)cccc12 | -14.1% (inactive)
CCCCCOC(=O)COc1cc(N2C(=O)C3=C(CCCC3)C2=O)c(F)cc1Cl | -21.9% (inactive)
Cc1ccccn1 | 31.9% (inactive)
C=CC(C)(CCC=C(C)C)OC(=O)c1ccccc1 (stereo not drawn) | 3.18% (inactive)
Cc1ncsc1CCO | -10.1% (inactive)
CCCCCOC(=O)c1ccc(O)cc1 | 93.9% (inactive)
O=[N+]([O-])c1cc[n+]([O-])cc1 | 4.11% (inactive)
CC(C)(Oc1ccc(Cl)cc1)C(=O)OCCCOC(=O)C(C)(C)Oc1ccc(Cl)cc1 | -7.38% [at 42.5 µM] (inactive)
CCCC(C)C | 69.8% (inactive)
CN(c1nccc(=O)[nH]1)C1CCN(c2nc3ccccc3n2Cc2ccc(F)cc2)CC1 | -8.09% [at 42.5 µM] (inactive)
CCCC(=O)OCC | 49.6% (inactive)

test: qHTS assay to identify small molecule agonists of the retinoic acid receptor (RAR) signaling pathway (AID 1159553); details: C3RL4 RARE luciferase reporter, agonist, 6 h; series mostly up to 73.3 µM; activation: at the top concentration; note: potency is the fitted concentration of half-maximal effect
Method in brief: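 Activation of retinol signaling was monitored via a RARE luciferase reporter in C3RL4 cells. After 6 hr compound treatment at 37 C, detection reagent was added for 30 min at room temperature before luminescence reading.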

Structure (SMILES) | activation | Potency
Cc1ccc(C)o1 | -0.691% [at 94.8 µM] (inactive) | 
CCCCCCCCCC(=O)OCC | 1.62% (inactive) | 
CC[C@H](C)[C@@H](C(=O)O)n1sc2ccccc2c1=O | -7.72% (inactive) | 
O=C(NS(=O)(=O)/C=C/c1cccs1)c1ccc(F)cc1Br | 2.12% (inactive) | 
CC(C)(C)c1cc(CCC(=O)OCC(COC(=O)CCc2cc(C(C)(C)C)c(O)c(C(C)(C)C)c2)(COC(=O)CCc2cc(C(C)(C)C)c(O)c(C(C)(C)C)c2)COC(=O)CCc2cc(C(C)(C)C)c(O)c(C(C)(C)C)c2)cc(C(C)(C)C)c1O | 0.613% [at 34.3 µM] (inactive) | 
CN(C)C/C=C(/c1ccc(Br)cc1)c1cccnc1 | -6.52% (inactive) | 
O=c1[nH]cnc2ccccc12 | 0.0735% [at 94.8 µM] (inactive) | 
Cc1ccc(C(=O)C(C)CN2CCCCC2)cc1 (stereo not drawn) | -0.4% (inactive) | 
C#CCOC(=O)[C@@H](C)Oc1ccc(Oc2ncc(Cl)cc2F)cc1 | 0.134% (inactive) | 
N#CCc1cccc(C(F)(F)F)c1 | 7.74% (inactive) | 
CN(C)CC[C@@H](c1ccc(Br)cc1)c1ccccn1 | -2.37% (inactive) | 
CC1=CC(=O)/C(=C(/C)O)C(=O)O1 | 0.218% (inactive) | 
O=C(NN1CCCC1)NS(=O)(=O)c1ccc(Cl)cc1 | 1.98% (inactive) | 
O=C(CC(=O)c1ccccc1)c1ccccc1 |  | 8.27 µM (active)
O=C1Nc2cc(Cl)ccc2Oc2ccccc21 | 1.99% (inactive) | 
CC(=O)/C=C/C1C(C)=CCCC1(C)C (stereo not drawn) | -0.179% (inactive) | 
Oc1ccc(O)c2c(O)cccc12 | 2.36% (inactive) | 
CCCCCOC(=O)COc1cc(N2C(=O)C3=C(CCCC3)C2=O)c(F)cc1Cl | -3.9% (inactive) | 
Cc1ccccn1 | 0.787% (inactive) | 
C=CC(C)(CCC=C(C)C)OC(=O)c1ccccc1 (stereo not drawn) | 1.43% (inactive) | 
O=S1(=O)c2cccc3cccc(c23)N1CCCN1CCN(c2ccc(F)cc2)CC1 | -5.01% (inactive) | 
Cc1ncsc1CCO | 1.83% (inactive) | 
CCCCCOC(=O)c1ccc(O)cc1 |  | 1.23 µM (active)
O=[N+]([O-])c1cc[n+]([O-])cc1 | -6.3% (inactive) | 
CC(C)(Oc1ccc(Cl)cc1)C(=O)OCCCOC(=O)C(C)(C)Oc1ccc(Cl)cc1 | -2.15% (inactive) | 
CCCC(C)C | 0.271% [at 94.8 µM] (inactive) | 
CN(c1nccc(=O)[nH]1)C1CCN(c2nc3ccccc3n2Cc2ccc(F)cc2)CC1 | -3.35% (inactive) | 
O=S1(=O)N=C(O)c2ccccc21 | 4.22% (inactive) | 
O=C(O)/C=C/c1cnc[nH]1 | -0.0428% (inactive) | 
